Screening results as filed in PubChem.
Hsp90 Hop PPI = changes Hsp90-Hop TPR2A binding signal, up or down | AlphaScreen TPR2A-His6 binding biotin-Hsp90 C-terminal peptide | Potency, µM (highest dose often 57 µM), inactives show at the highest dose activity change, negative = inhibition | 71,000 compounds, 0.44% hits; active = well fitted curve in either direction with a large enough effect; inconclusive = small, poorly fitted or top-dose-only effect, or another doubt; also: % is scaled to controls: 0 for no effect and ±100 for the full control effect
Tau filament bind = binds recombinant human tau filaments. recombinant tau filaments, thioflavin S fluorescence, 15 h; filaments grown with octadecylsulfate alongside compound. Potency, µM (titrated, usually from 57.1 µM), for the others: top-dose activity change, negative = inhibition. 71,000 compounds, 2% hits. AID 596;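 also: % is scaled to controls: 0 for no effect and ±100 for the full control effect; actives lower thioflavin S fluorescence by blocking filaments or displacing dye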
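Tau 2 uM in ThS buffer dispensed; compound added; 60 uM ODS added (finals 1 uM tau, 30 uM ODS); 15 h 37 C; fluor ex450/em510.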
Caspase-7 inhib = caspase-7 (human) inhibition, allosteric or competitive; Potency, µM (highest dose often 57.5 µM), without a hit: top-dose activity change, negative = inhibition, usual class: inhibitors; 75,000 compounds, 0.02% hits; AID 889; recombinant caspase-7, Ac-DEVD-AFC fluorescence rate; active = well fitted inhibition curve with a large enough effect in the main read-out, with a control signal flat, not every such curve was filed as active; inconclusive = small, poorly fitted or top-dose-only effect, or a change in a side signal; also: % of control where 0% means no effect
ALOX15B inhib = 15-hLO-2 (ALOX15B) enzyme inhibition; O15296; Potency, µM (highest dose often 57.1 µM), inactives show at the top dose activity change, negative = inhibition, most hits filed as inhibitors; 110,000 compounds, 0.56% hits; AID 881; purified 15hLO-2, xylenol orange hydroperoxide absorbance; also: % is scaled to controls: 0 for no effect and ±100 for the full control effect; nearly all actives have a fitted effect of over 60% in size
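Enzyme 50 nM, AA 45 uM, 25 mM Hepes pH 7.5 + 0.01% Triton X-100; cpd preinc 15 min RT, rxn 90 min RT; stop/detect with 200 uM XO + 300 uM Fe(II) in 50 mM H2SO4, 30 min; A573/A405.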
ALOX15 inhib = inhibitors of human 15-lipoxygenase (ALOX15); P16050; purified 15hLO-1, xylenol orange hydroperoxide absorbance; Potency, µM (titrated, usually from 57.1 µM), without a hit: at the top dose activity change, negative = inhibition, hits mostly inhibitors; 74,000 compounds, 1.4% hits; also: % is scaled to controls: 0 for no effect and ±100 for the full control effect; nearly all actives have a fitted effect of over 55% in size
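Compounds were preincubated 15 min at room temperature with 40 nM purified human enzyme (25 mM Hepes pH 7.5, 0.01% Triton X-100); 50 uM arachidonic acid reacted 6 min. Fe-xylenol orange detection, 30 min, absorbance ratio 573/405 nm.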
Casp1 inh = blocks human caspase-1 allosterically or competitively. 75,000 compounds, 0.03% hits. Potency, µM (titrated, usually from 57.5 µM), for the others: top-dose activity change, negative = inhibition, hits mostly inhibitors. P29466. Caspase-1 enzyme, Ac-WEHD-AFC fluorogenic rate;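 also: plate controls were vehicle for no effect and no substrate for full effect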
* hit, by the source's call; ? = inconclusive; . = no result shown; [ ] = remark or other dose. Most compounds without a hit are left out; they make up all but 2.4% or so of the library. Unless noted, calls follow the shape of the dose curve; as a rule, active = well fitted curve in the direction sought with a large enough effect; inconclusive = small, poorly fitted or top-dose-only effect, or another doubt; inactive = no such curve, though single readings can be large; an effect the other way counts as inactive or inconclusive. Potency is read from the fitted curve at half-maximal effect.

SMILES	Hsp90 Hop PPI	Tau filament bind	Caspase-7 inhib	ALOX15B inhib	ALOX15 inhib	Casp1 inh
Oc1ccc(CNc2ccc(F)cc2)c2cccnc12	7.9µM*	-18%	-1%	-12%	3%	0%
COCCNc1nc(SCc2ccccc2)nc2sc3c(c12)CCC3	.	.	.	-4%	.	.
CCOc1ccc(NC(=O)Nc2cccs2)cc1	.	.	.	-15%	.	.
COc1ccc(CN2C(=O)c3cccnc3C2Nc2ccc(OC)c(Cl)c2)cc1 (stereo not drawn)	-11%	-1%	-3%	8%	?	2%
C/C(CCN1CCc2nc(-c3ccccc3)c(-c3ccccc3)cc2C1)=N\OC[C@@H](C)[C@H](OCc1ccccc1)C(C)C	.	.	0%[11.5 µM]	.	-20%[11.4 µM]	0%[11.5 µM]
O=C(Nc1nnc(SCc2ccc(Cl)cc2)s1)C1CCCO1 (stereo not drawn)	.	.	.	-10%	.	.
c1ccc2nc3[nH]cnc3nc2c1	1%	8%	0%	2%	5%	1%
CN=c1nc(-c2ccccc2)n(-c2ccccc2)s1	-8%	-2%	1%	1µM*	0.79µM*	1%
CC(C)OC(=O)c1cn(-c2ccccc2)nc1-c1ccco1	3%	-2%	-3%	?	20µM*	-2%
O=C(O)C1CSCN1S(=O)(=O)c1cccc2nsnc12 (stereo not drawn)	.	.	.	14%	.	.
N#CC1=C(N)OC2=C(C(=O)CCC2)C12CCN(C(=O)OCc1ccccc1)CC2	-2%	-18%	-4%	-4%	25µM*	-3%
O=C(CSc1nnc2c(Cl)cc(Cl)cn12)N1CCOCC1	.	.	.	-4%	.	.
Cc1nc(N)sc1-c1csc(Nc2ccccn2)n1	-25%	25µM*	-2%	17%	-1%	-5%
CC(C)(C)C(=O)NC(=S)NCCc1ccccc1	.	.	.	13µM*	.	.
COc1cccc2c1C(=O)c1c(O)c3c(c(O)c1C2=O)C[C@](O)(C(=O)CO)C[C@H]3O[C@@H]1C[C@H](N)[C@H](O)[C@H](C)O1	-10%[26 µM]	5µM*	-1%[25.7 µM]	7%[25.6 µM]	12%[25.6 µM]	0%[25.7 µM]
O=C(O)c1cnc2ccccc2n1	-4%	-3%	1%	8%	20µM*	2%
COc1ccc(C2Nc3ccccc3C(=O)N2Cc2ccco2)cc1COc1ccc(NC(C)=O)cc1 (stereo not drawn)	?	112%	-8%	-10%	16µM*	-10%
O.O.O.O.O.O.O.O=S(=O)([O-])[O-].[Co+2]	?	3.2µM*	-28%	14%	-10%	-13%
CC(C)C(=O)Nc1ccc(-c2csc(-c3ccccc3)n2)cc1	.	.	.	4%	.	.
CC1CCN(CC(=O)Nc2sc3c(c2C#N)CCC3)CC1	?	22%	-1%	-14%	25µM*	1%
CCOC(=O)c1c(OCC)[nH]c2c1cc(O)c1ccccc12	-20%	-22%	-2%	?	7.9µM*	-3%
CCCCn1c(SCC(=O)NCc2ccco2)nc2ccccc2c1=O	.	.	.	3%	.	.
O=C(c1cnccn1)N1CCc2ccccc21	-4%	-7%	0%	0%	16µM*	-2%
COc1ccc(-c2nnnn2-c2ccccc2OC)cc1	-5%	2%	0%	.	1%	-1%
CSc1oc(-c2ccco2)nc1S(=O)(=O)c1ccc(Br)cc1	8%	-22%	-7%	-20%	-30%	-5%
SMILES	Hsp90 Hop PPI	Tau filament bind	Caspase-7 inhib	ALOX15B inhib	ALOX15 inhib	Casp1 inh
CCOC(=O)C1CCN(C(=O)CN(c2ccc(OC)c(OC)c2)S(=O)(=O)c2ccccc2)CC1	-3%	4%	1%	-1%	-4%	-2%
Oc1[nH]c2ccccc2c1/C=N/c1nccs1	-7%	13µM*	-6%	-10%	2%	-5%
COC(=O)CSc1nc(NCC(C)C)nc(N2CCOCC2)n1	?	-5%	0%	5%	-12%	-2%
O=C(NC(=S)Nc1ccccc1O)c1ccc(-c2ccc(Cl)cc2)o1	.	.	.	-27%	.	.
Cc1c2cc[n+](CCN3CCCCC3)cc2c(C)c2c1[nH]c1ccc(O)cc12	-11%[11 µM]	4µM*	-3%[11.5 µM]	13%[11.4 µM]	26%[11.4 µM]	0%[11.5 µM]
O=C1C(C=NCCCn2ccnc2)=C(O)c2ccccc21	3.2µM*	-25%[11.4 µM]	-4%	.	10%[11.4 µM]	-3%
CCCSc1nc(N)cc(=O)[nH]1	0%	8%	-3%	-2%	-1%	-1%
CCOC(=O)c1c(C)n(-c2ccc(C)cc2)c2c(C(C(C)=O)C(=O)O)c(Br)c(O)c(O)c12 (stereo not drawn)	.	.	.	-29%	.	.
Cn1c(=O)n(CCCOc2ccc(Br)cc2)c2ccccc21	2%	36%	-5%	8%	-11%	-2%
COc1ccccc1NC(=O)N(Cc1ccco1)Cc1cc2cc(C)cc(C)c2[nH]c1=O	-12%	61%	-8%	8%	10µM*	-8%
CN1CCN(CC(=O)N2c3ccccc3Sc3cc4ccccc4cc32)CC1	-8%[11 µM]	-3%[11.4 µM]	-2%[11.5 µM]	33%[11.4 µM]	-5%[11.4 µM]	1%[11.5 µM]
c1ccc2cc(NCNc3ccc4ccccc4c3)ccc2c1	?	2.5µM*	-1%[11.5 µM]	-28%[11.4 µM]	-3%[11.4 µM]	-2%[11.5 µM]
Nc1ccccc1S[C@@H](C[N+](=O)[O-])c1ccc2c(c1)OCO2	-6%[11 µM]	2%[11.4 µM]	-2%[11.5 µM]	-19%[11.4 µM]	2.5µM*	-1%[11.5 µM]
O=C(OC1Cc2c(O)cc(O)cc2OC1c1cc(O)c(O)c(O)c1-c1c(C2Oc3cc(O)cc(O)c3CC2O)cc(O)c(O)c1O)c1cc(O)c(O)c(O)c1 (stereo not drawn)	.	.	-27%	-21%	?	0%
Nc1ccc(N2CCCCCC2)cc1	?	10µM*	-25%	13µM*	3.2µM*	?
COc1cc(N=Nc2cccc(S(N)(=O)=O)c2)c2ccccc2c1N	?	1.6µM*	-3%[11.5 µM]	-15%[11.4 µM]	-25%[11.4 µM]	2%[11.5 µM]
c1ccc(-c2cc(-c3nn4c(-c5ccco5)nnc4s3)c3ccccc3n2)cc1	-12%	0.63µM*	-7%	-2%[2.29 µM]	4%	-10%
COc1ccc(-c2oc(NC(C)=O)c(C#N)c2-c2ccc(OC)cc2)cc1	.	.	.	-9%	.	.
c1ccc(Nc2cc(Nc3ccccc3)[nH]n2)cc1	-23%	20µM*	0%	32%	-98%	-2%
O=C(O)[C@@H](c1ccccc1)N1Cc2ccccc2C1=O	-2%	-4%	-1%	-21%	7.9µM*	-3%
O=C1CC(N2CCN(C/C=C/c3ccccc3)CC2)C(=O)N1Cc1cccs1 (stereo not drawn)	-5%	-1%	0%	7%[2.29 µM]	-2%	5%
COc1ccc(OC)c(C2CC(=O)N3CN(c4cccc(Cl)c4C)CSC3=C2C#N)c1 (stereo not drawn)	-7%[2.3 µM]	-10%	-4%	10µM*	?	-4%
O=C1SC(SCc2ccccc2)=N/C1=C\c1ccco1	-23%	?	-23%	?	?	-10%
CC(C)(C)n1nc2c(c1NC(=O)Cc1ccc(F)cc1)CSC2	.	.	.	-6%	.	.
